Measurements from PubChem BioAssay (EPA / NIEHS).
“And” between values parts separate entries of the source, which are not always exact repeats. Equal values may be shown once. The source made the active and inactive calls. The calls were made as follows: active = hit-call score of the fitted dose curve at least 0.9, where 1 is the maximum; inactive = score below 0.9.

Key:
[1] = read-out: TIMP metallopeptidase inhibitor 1 (TIMP1), TIMP1 (gene 7076); assay: BSK_hDFCGF_TIMP1: BioMAP Diversity Plus: hDFCGF Assay for TIMP metallopeptidase inhibitor 1 (TIMP1) Biomarker Activity (AID 2283062); conditions: primary human foreskin fibroblasts; actives raise or lower the signal
How it was run: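 Human foreskin fibroblast primary cultures dosed for 24 h; secreted/surface TIMP-1 quantified by ELISA. Bidirectional curve fitting against DMSO baseline; cytotoxicity tracked in parallel cultures by SRB total-protein staining.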

[2] = read-out: Monokine induced gamma interferon (MIG), CXCL9 (gene 4283); assay: BSK_hDFCGF_MIG: BioMAP Diversity Plus: hDFCGF Assay for Monokine induced gamma interferon (MIG) Biomarker Activity (AID 2283063); conditions: primary human foreskin fibroblasts; actives raise or lower the signal
How it was run: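 MIG/CXCL9 measured by ELISA 24 h after dosing primary human skin fibroblasts. Activity fitted in both directions against DMSO controls. Cytotoxicity was checked in parallel cultures by SRB staining read at 560 nm.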

[3] = read-out: Matrix Metallopeptidase 1 (MMP1), MMP1 (gene 4312); assay: BSK_hDFCGF_MMP1: BioMAP Diversity Plus: hDFCGF Assay for Matrix Metallopeptidase 1 (MMP1) Biomarker Activity (AID 2283064); conditions: primary human foreskin fibroblasts; actives raise or lower the signal
How it was run: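 ELISA read-out of MMP1 from human foreskin fibroblasts (primary skin cells), 24 h post-dose. Gain or loss of signal was fitted bidirectionally versus DMSO negative control; cytotoxicity was checked by SRB in parallel cultures.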

[4] = read-out: Vascular cell adhesion molecule 1 (VCAM1), VCAM1 (gene 7412); assay: BSK_hDFCGF_VCAM1: BioMAP Diversity Plus: hDFCGF Assay for Vascular cell adhesion molecule 1 (VCAM1) Biomarker Activity (AID 2283065); conditions: primary human foreskin fibroblasts; actives raise or lower the signal;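 as to AC50: VCAM-1 protein level quantified by ELISA after 24 h chemical exposure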
How it was run: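 Human foreskin fibroblast primary cells dosed with chemical, VCAM-1 measured by ELISA at 24 h. Bidirectional curve fitting relative to DMSO as negative control/baseline.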

[5] = read-out: Plasminogen activator inhibitor-1 (PAI1), SERPINE1 (gene 5054); assay: BSK_hDFCGF_PAI1: BioMAP Diversity Plus: hDFCGF Assay for Plasminogen activator inhibitor-1 (PAI1) Biomarker Activity (AID 2283066); conditions: primary human foreskin fibroblasts; actives raise or lower the signal
How it was run: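 ELISA readout of PAI-1 from primary human skin fibroblast cultures, 24 h after compound addition. Gain or loss of signal was fitted bidirectionally against DMSO baseline.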

[6] = read-out: Intercellular Adhesion Molecule 1 (ICAM1), ICAM1 (gene 3383); assay: BSK_KF3CT_ICAM1: BioMAP Diversity Plus: KF3CT Assay for Intercellular Adhesion Molecule 1 (ICAM1) Biomarker Activity (AID 2283067); conditions: primary human keratinocytes with fibroblasts; actives raise or lower the signal
How it was run: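 Human keratinocyte–foreskin fibroblast co-culture was treated for 24 h. Cell-surface ICAM-1 was quantified by ELISA, fitted bidirectionally relative to DMSO. Cytotoxicity was checked in parallel cultures by SRB total-protein staining.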

[7] = read-out: Interferon-gamma inducible Protein 10 (IP10), CXCL10 (gene 3627); assay: BSK_KF3CT_IP10: BioMAP Diversity Plus: KF3CT Assay for Interferon-gamma inducible Protein 10 (IP10) Biomarker Activity (AID 2283068); conditions: primary human keratinocytes with fibroblasts; actives raise or lower the signal
How it was run: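 ELISA read-out of IP-10 after 24 h chemical dosing of human skin primary co-culture (keratinocytes, foreskin fibroblasts). Gain or loss of signal relative to DMSO, bidirectional curve fit.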

[8] = BSK_KF3CT_SRB: Viability Assessment in the BioMAP Diversity Plus: KF3CT Assay (AID 2283069); conditions: primary human keratinocytes with fibroblasts;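 also: total protein by sulforhodamine B staining as a cytotoxicity measure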
How it was run: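 SRB read-out at 560 nm (0.1% stain, TCA-fixed cells) gauges overt cytotoxicity in a human skin keratinocyte–fibroblast co-culture 24 h post-dosing. Signal change was fitted bidirectionally relative to DMSO control.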

[9] = read-out: Interleukin-1 alpha (IL1a), IL1A (gene 3552); assay: BSK_KF3CT_IL1a: BioMAP Diversity Plus: KF3CT Assay for Interleukin-1 alpha (IL1a) Biomarker Activity (AID 2283070); conditions: primary human keratinocytes with fibroblasts; actives raise or lower the signal
How it was run: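 Primary skin co-culture (keratinocytes, foreskin fibroblasts), 24 h exposure; ELISA for IL-1a; bidirectional curve fit vs DMSO.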

[10] = read-out: TIMP metallopeptidase inhibitor 2 (TIMP2), TIMP2 (gene 7077); assay: BSK_KF3CT_TIMP2: BioMAP Diversity Plus: KF3CT Assay for TIMP metallopeptidase inhibitor 2 (TIMP2) Biomarker Activity (AID 2283071); conditions: primary human keratinocytes with fibroblasts; actives raise or lower the signal
How it was run: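 ELISA readout of TIMP-2 in keratinocyte plus foreskin fibroblast co-cultures (human skin primary cells), 24 h post-dose. Gain or loss of signal fitted relative to DMSO.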

[11] = read-out: Transforming growth factor beta 1 (TGFb1), TGFB1 (gene 7040); assay: BSK_KF3CT_TGFb1: BioMAP Diversity Plus: KF3CT Assay for Transforming growth factor beta 1 (TGFb1) Biomarker Activity (AID 2283072); conditions: primary human keratinocytes with fibroblasts; actives raise or lower the signal
How it was run: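 Read-out: ELISA for TGF-b1 in keratinocyte/foreskin fibroblast human skin co-culture, 24 h after dosing; bidirectional curve fit vs DMSO baseline; gain or loss of signal scored.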

[12] = read-out: C-C motif chemokine 2 (Homo sapiens) (UniProt P13500); assay: BSK_KF3CT_MCP1: BioMAP Diversity Plus: KF3CT Assay for Monocyte Chemoattractant Protein 1 (MCP1/CCL2) Biomarker Activity (AID 2283073); conditions: primary human keratinocytes with fibroblasts; actives raise or lower the signal
How it was run: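 Human keratinocyte–foreskin fibroblast co-culture; MCP-1 measured by ELISA 24 h after dosing. Bidirectional fit vs DMSO; cytotoxicity tracked by SRB total protein in parallel cultures.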

[13] = read-out: Matrix Metallopeptidase 9 (MMP9), MMP9 (gene 4318); assay: BSK_KF3CT_MMP9: BioMAP Diversity Plus: KF3CT Assay for Matrix Metallopeptidase 9 (MMP9) Biomarker Activity (AID 2283074); conditions: primary human keratinocytes with fibroblasts; actives raise or lower the signal;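 as to AC50: MMP9 protein level quantified by ELISA in the co-culture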
How it was run: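 ELISA read-out of MMP-9 at 24 h post-dosing in a co-culture of human skin keratinocytes and foreskin fibroblasts. Gain or loss of signal was fitted in both directions against DMSO.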

[14] = read-out: urokinase plasminogen activator (uPA), PLAU (gene 5328); assay: BSK_KF3CT_uPA: BioMAP Diversity Plus: KF3CT Assay for urokinase plasminogen activator (uPA) Biomarker Activity (AID 2283075); conditions: primary human keratinocytes with fibroblasts; actives raise or lower the signal
How it was run: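 Skin co-culture (keratinocytes + foreskin fibroblasts), human primary; 24 h post-dose; uPA by ELISA; gain/loss fit vs DMSO baseline.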

CD40, CD40 (gene 958) = assay: BSK_LPS_CD40: BioMAP Diversity Plus: LPS Assay for CD40 Biomarker Activity (AID 2283076); conditions: primary human HUVEC with PBMC; actives raise or lower the signal
How it was run: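 HUVEC plus PBMC co-culture stimulated with LPS; CD40 quantified by ELISA 24 h after compound dosing. Fitting was bidirectional relative to DMSO. SRB staining of parallel cultures flagged overt cytotoxicity.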

[15] = read-out: E-selectin (Homo sapiens) (UniProt P16581); assay: BSK_LPS_Eselectin: BioMAP Diversity Plus: LPS Assay for Eselectin Biomarker Activity (AID 2283077); conditions: primary human HUVEC with PBMC; actives raise or lower the signal
How it was run: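 Human umbilical vein endothelial cells co-cultured with PBMC under LPS stimulation; cell-surface E-selectin measured by ELISA 24 h after dosing. Change in either direction versus DMSO, with SRB total-protein staining in parallel cultures for cytotoxicity.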

[16] = read-out: Interleukin-8 (IL8), CXCL8 (gene 3576); assay: BSK_LPS_IL8: BioMAP Diversity Plus: LPS Assay for Interleukin-8 (IL8) Biomarker Activity (AID 2283078); conditions: primary human HUVEC with PBMC; actives raise or lower the signal
How it was run: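 Human umbilical vein endothelial cells co-cultured with PBMC, LPS-stimulated, exposed to compound for 24 h. IL-8 quantified by ELISA; fitted in both directions against DMSO, with SRB total-protein staining of parallel cultures for cytotoxicity.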

[17] = BSK_LPS_SRB: Viability Assessment in the BioMAP Diversity Plus: LPS Assay (AID 2283079); conditions: primary human HUVEC with PBMC;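 also: total protein by sulforhodamine B absorbance as a cytotoxicity measure; measured one day after compound addition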
How it was run: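 Co-culture of human umbilical vein endothelial cells and PBMC, read 24 h after dosing. Total protein by 0.1% SRB staining after 10% TCA fixation, absorbance at 560 nm; bidirectional fit against DMSO.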

[18] = read-out: Interleukin-1 alpha (IL1a), IL1A (gene 3552); assay: BSK_LPS_IL1a: BioMAP Diversity Plus: LPS Assay for Interleukin-1 alpha (IL1a) Biomarker Activity (AID 2283080); conditions: primary human HUVEC with PBMC; actives raise or lower the signal
How it was run: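 Human umbilical vein endothelial cells co-cultured with PBMC and stimulated with LPS; IL-1a measured by ELISA 24 h after dosing. Bidirectional fitting against DMSO; cytotoxicity checked by SRB staining in parallel cultures.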

[19] = read-out: Monocyte Chemoattractant Protein-1 (MCP1), CCL2 (gene 6347); assay: BSK_LPS_MCP1: BioMAP Diversity Plus: LPS Assay for Monocyte Chemoattractant Protein-1 (MCP1) Biomarker Activity (AID 2283081); conditions: primary human HUVEC with PBMC; actives raise or lower the signal;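 as to AC50: secreted MCP-1 protein quantified by ELISA in culture supernatant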
How it was run: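 Human umbilical vein endothelial cells co-cultured with PBMC, LPS-stimulated; secreted MCP-1 measured by ELISA 24 h after compound addition. Bidirectional curve fitting against DMSO baseline; SRB total-protein staining in parallel cultures for cytotoxicity.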

Measured: AC50

Chain of E-selectin (Homo sapiens) (P16581 whole entry, looked up): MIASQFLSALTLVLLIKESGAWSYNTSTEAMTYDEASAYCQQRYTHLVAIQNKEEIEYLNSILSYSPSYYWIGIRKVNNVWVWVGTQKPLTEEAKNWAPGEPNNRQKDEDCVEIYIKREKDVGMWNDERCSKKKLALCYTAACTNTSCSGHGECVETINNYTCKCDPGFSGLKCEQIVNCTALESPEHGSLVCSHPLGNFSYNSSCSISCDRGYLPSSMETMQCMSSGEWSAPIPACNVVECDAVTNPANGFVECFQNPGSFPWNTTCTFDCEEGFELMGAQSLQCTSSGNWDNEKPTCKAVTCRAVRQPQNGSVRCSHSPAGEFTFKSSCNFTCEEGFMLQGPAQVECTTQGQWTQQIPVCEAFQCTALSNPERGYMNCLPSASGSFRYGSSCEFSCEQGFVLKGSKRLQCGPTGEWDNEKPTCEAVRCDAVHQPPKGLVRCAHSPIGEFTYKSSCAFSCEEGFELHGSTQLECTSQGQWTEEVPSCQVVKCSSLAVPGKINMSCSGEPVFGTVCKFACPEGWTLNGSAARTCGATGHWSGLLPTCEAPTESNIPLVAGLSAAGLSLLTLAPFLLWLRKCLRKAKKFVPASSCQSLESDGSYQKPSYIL

CCCCOC(=O)CCCCCCCC(=O)OCCCC
inactive: all assays above

CC(=O)C1(C)CC2=C(CCCC2(C)C)CC1C (centres undefined)
inactive: [11]
active: [1] 12 µM | [2] 14.2 µM | [3] 12.8 µM | [4] 9.73 µM | [5] 11.8 µM | [6] 12.3 µM | [7] 11.2 µM | [8] 10.2 µM | [9] 13.1 µM | [10] 5.63 µM | [12] 10.3 µM | [13] 10.9 µM | [14] 11.6 µM | CD40, CD40 (gene 958) 6.43 µM | [15] 9.47 µM | [16] 10.1 µM | [17] 13.3 µM | [18] 5.8 µM | [19] 10.9 µM

CCCCCCC(CO)CCCC (centres undefined)
active: [1] 30.9 µM and 35.9 µM | [2] 34 µM and 30.5 µM | [3] 31.1 µM and 30.7 µM | [4] 32.5 µM and 36.7 µM | [5] 29.9 µM and 36.3 µM | [6] 32.9 µM and 37.4 µM | [7] 38.1 µM and 36.7 µM | [8] 35.6 µM and 36.1 µM | [9] 33.4 µM and 30.3 µM | [10] 35.1 µM and 35.2 µM | [12] 32.9 µM and 36.2 µM | [13] 35.1 µM and 36.4 µM | [14] 30.5 µM and 36.6 µM
inactive: CD40, CD40 (gene 958) | [15] | [16] | [17] | [18] | [19]
